Shown are actives, neighbours in structure and some others; about 2.9% of the full set was active somewhere.
Pol eta inh-1: DNA polymerase eta (human) inhibition; Potency, µM (series often up to 114 µM), for inactives: at the top dose activity change, negative = inhibition, usual class: inhibitors; Q9Y253; recombinant Pol eta, fluorescent DNA replication assay; AID 588591; 390,000 compounds, 1.2% hits; further: potency means the concentration at half of the fitted maximal effect; on the % scale 0 is the no-effect control and ±100 the full control effect
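Pol eta at 10 nM preincubated with compounds 15 min at room temperature; reaction started with fluorescent substrate (50 nM final) and read kinetically at 0 and 10 min.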
POLI inh: DNA polymerase iota (human) inhibition. Q9UNA4. Pol iota fluorescent replication assay, 10 min. Potency, µM (doses to about 115 µM), without a hit: at the highest dose activity, negative = inhibition, usual class: inhibitors. 390,000 compounds, 1% hits. AID 588590; further: potency means the concentration at half of the fitted maximal effect
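Fluorescent replication assay read twice, at 0 min and 10 min after adding 50 nM (final) substrate. Enzyme (10 nM) and compounds were first incubated 15 min at room temperature; enzyme-free buffer wells were negative controls.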
Pol kappa inh-1: blocks human DNA polymerase kappa activity. purified Pol kappa, fluorescent DNA synthesis assay, 10 min. Potency, µM (top dose mostly 107 µM), without a hit: at the highest dose activity, negative = inhibition, most hits filed as inhibitors. 400,000 compounds, 0.53% hits. AID 588579; further: potency means the concentration at half of the fitted maximal effect; on the % scale 0 is the no-effect control and ±100 the full control effect
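Pol kappa 10 nM + cpd, 15 min RT; start w/ substrate 50 nM final; fluorescence kinetic read, 0 and 10 min. Neg ctrl: buffer, no enzyme.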
12-LOX inh: ALOX12 (human) lipoxygenase inhibition. 580,000 compounds, 1.1% hits. P18054. Potency, µM (doses to about 108 µM), for inactives: at the highest dose activity change, negative = inhibition, actives largely listed as inhibitors. purified 12hLO, xylenol orange hydroperoxide absorbance. AID 1671190; further: potency means the concentration at half of the fitted maximal effect; on the % scale 0 is the no-effect control and ±100 the full control effect
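Purified human 12hLO at 150 nM in 25 mM Hepes, 0.01% Triton X-100, pH 7.0, preincubated 15 min at room temperature with compound. Reaction started with 40 uM arachidonic acid, 30 min at room temperature. Hydroperoxide measured by Fe-xylenol orange, 573/405 nm absorbance ratio.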
Pol beta inh: DNA polymerase beta (human) inhibition; P06746; Pol beta primer extension/strand displacement, fluorescence kinetic; Potency, µM (series often up to 114 µM), inactives show at the highest dose activity change, negative = inhibition, hits mostly inhibitors; 340,000 compounds, 1.3% hits; AID 485314; further: potency means the concentration at half of the fitted maximal effect; on the % scale 0 is the no-effect control and ±100 the full control effect
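Human Pol beta at 10 nM; strand-displacement substrate 50 nM final. Compound exposure 15 min at room temperature before start, reaction 10 min at room temperature.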
PI5P4Ka inh: inhibitors of human PI5P4K alpha | P48426 | PI5P4Kalpha enzyme, ADP-Glo luminescence, 60 min; active compounds read low | max response, % | 330,000 compounds, 1.2% hits | AID 652105; active means max response of -50% or lower; inconclusive means between -30% and -50%; inactive means -30% or higher; further: value at the top dose of about 77 µM; on the % scale 0 is the no-effect control and ±100 the full control effect
Target sequence (P48426 whole entry, looked up): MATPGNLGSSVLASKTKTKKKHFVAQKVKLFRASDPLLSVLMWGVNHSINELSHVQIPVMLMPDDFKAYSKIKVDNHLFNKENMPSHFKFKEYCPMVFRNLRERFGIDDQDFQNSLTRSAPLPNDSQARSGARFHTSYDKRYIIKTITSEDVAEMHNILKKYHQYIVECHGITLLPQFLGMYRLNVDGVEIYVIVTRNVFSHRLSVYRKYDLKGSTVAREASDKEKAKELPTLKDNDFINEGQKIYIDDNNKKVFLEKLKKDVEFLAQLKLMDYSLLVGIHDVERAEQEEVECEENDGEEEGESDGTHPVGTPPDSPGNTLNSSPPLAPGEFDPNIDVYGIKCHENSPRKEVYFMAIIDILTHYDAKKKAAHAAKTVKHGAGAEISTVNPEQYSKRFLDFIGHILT
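Enzyme plus substrate dispensed, test compounds pinned in, then ATP (5 microM final) added. After 60 min at RT, ADP-Glo reagent 1 for 45 min and reagent 2 for 30 min preceded luminescence imaging.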
Pol kappa inh-2: confirmation of human DNA polymerase kappa inhibitors. shares compounds with Pol eta inh-1. purified Pol-kappa, fluorescent strand-displacement substrate. Potency, µM, hits mostly inhibitors. 920 compounds, 76% hits. AID 720501; further: potency means the concentration at half of the fitted maximal effect
Pol eta inh-2: Pol eta (human) inhibition, cherry-pick confirmation. shares compounds with Pol eta inh-1. Pol eta primer extension, TAMRA/BHQ fluorescence, 10 min. Potency, µM, hits mostly inhibitors. 2,600 compounds, 64% hits; further: potency means the concentration at half of the fitted maximal effect
ADP-Glo interf: counter-screen for PI5P4K inhibitors: ADP-Glo detection interference, no enzyme; Potency, µM (series often up to 76.9 µM), for the others: at the top dose activity change, negative = inhibition, usual class: inhibitors; ADP-Glo detection counter-screen, luciferase luminescence, no enzyme; 1,100 tested, under 10 active; AID 743285; shares compounds with PI5P4Ka inh
* = called active by the depositor. Unless noted, the call rests on the fitted dose curve; in most records, active means well fitted curve in the direction sought with a large enough effect; inconclusive means small, poorly fitted or top-dose-only effect, or another doubt; inactive means no such curve, though single readings can be large; an effect the other way counts as inactive or inconclusive.

For COc1ccc(/C=C2\SC(=S)N(CCCC(=O)Nc3ccc(C(=O)O)cc3)C2=O)cc1OC the results were Pol eta inh-1 inconclusive, POLI inh 56.2µM*, Pol kappa inh-1 -27.3%, 12-LOX inh -21.1%, Pol beta inh inconclusive, PI5P4Ka inh 4.3 and Pol kappa inh-2 42.3*.
CC1=NOC(=O)/C1=C\c1ccc(-c2cccc(Cl)c2)o1 was read as Pol eta inh-1 20µM*, POLI inh inconclusive, Pol kappa inh-1 -12.4%, Pol beta inh inconclusive, PI5P4Ka inh inconclusive and Pol eta inh-2 inconclusive.
`CCC1Oc2nc(SC)nnc2-c2ccccc2N1C(C)=O` (centres undefined) gave 12-LOX inh -8.6%.
Screening CCO[C@@H]1OC(C(=O)NCc2ccccc2)=C[C@H](C(C)(C)C)[C@H]1CCCO returned Pol eta inh-1 -10.4%, POLI inh -17.9%, Pol kappa inh-1 9.4%, 12-LOX inh 1.1%, Pol beta inh 4.2%, PI5P4Ka inh 0.4 and ADP-Glo interf -9.9%.
`NC(=O)c1ccsc1NC(=O)c1ccc([N+](=O)[O-])o1` gave Pol eta inh-1 44.7µM*, POLI inh 50.1µM*, Pol kappa inh-1 79.4µM*, 12-LOX inh 15.5%, PI5P4Ka inh -52.1*, Pol eta inh-2 inconclusive and ADP-Glo interf -15.3%.
For CCN(CC)C(=O)c1[nH]cnc1C(=O)Nc1ccc(OC)cc1 the results were Pol eta inh-1 -11.5%, POLI inh 1.6%, Pol kappa inh-1 22.5%, 12-LOX inh 0.0%, Pol beta inh 28.3%, PI5P4Ka inh 0.1 and ADP-Glo interf -8.2%.
Screening Nc1nonc1C(=O)N/N=C/c1ccc(-c2ccc(Cl)c(C(=O)O)c2)o1 returned Pol eta inh-1 12.6µM*, POLI inh 22.4µM*, Pol kappa inh-1 inconclusive, 12-LOX inh -0.6%, Pol beta inh inconclusive, PI5P4Ka inh -24.3 and Pol eta inh-2 47.8*.
Screening O=C(O)C1(c2ccc(Cl)cc2Cl)CCOCC1 returned 12-LOX inh 12.4%.
For COc1cccc2cc(C(C)N(CCCN3CCOCC3)C(=O)Nc3ccccc3)oc12 (centres undefined) the results were Pol eta inh-1 -9.2%, POLI inh 6.1%, Pol kappa inh-1 -1.4%, 12-LOX inh 11.3%, Pol beta inh 2.4%, PI5P4Ka inh -1.9 and ADP-Glo interf 0.3%.
`O=C(c1ccco1)N(CCC(c1ccccc1)c1ccco1)Cc1ccccc1` (centres undefined) gave Pol eta inh-1 22.4µM*, POLI inh 28.2µM*, Pol kappa inh-1 79.4µM*, 12-LOX inh inconclusive, Pol beta inh 25.1µM*, PI5P4Ka inh -59.7*, Pol kappa inh-2 67*, Pol eta inh-2 inconclusive and ADP-Glo interf 2.1%.
Cc1c(C(=O)Nc2cccc(F)c2)oc2c1-c1nn(Cc3c(F)cccc3Cl)cc1CC2 was read as Pol eta inh-1 89.1µM*, POLI inh 20.5%, Pol kappa inh-1 4.0%, 12-LOX inh -9.9%, Pol beta inh 1.3% and Pol kappa inh-2 47.4*.
`COc1ccc(CCNC(=O)CSc2ccccc2)cc1OC` gave Pol eta inh-1 -3.1%, POLI inh inconclusive, Pol kappa inh-1 -2.8%, 12-LOX inh -29.1%, Pol beta inh 28.4% and PI5P4Ka inh 4.9.
For Cc1nc(N)sc1-c1csc(Nc2cccc(C(=O)O)c2)n1 the results were Pol eta inh-1 39.8µM*, POLI inh 11.2µM*, Pol kappa inh-1 25.1µM*, 12-LOX inh inconclusive, Pol beta inh inconclusive, PI5P4Ka inh -51.7*, Pol kappa inh-2 11.9*, Pol eta inh-2 47.8* and ADP-Glo interf -7.6%.
